This excerpt belongs to a sample that is enriched for hits.
Lamin A splicing = qHTS Assay for Modulators of Lamin A Splicing; Potency, µM (doses to about 46.1 µM), usual class: inhibitors; HeLa LMNA splicing GFP/RFP minigene ratio, 48 h; 200,000 compounds, 0.01% hits; active means well fitted inhibition curve with a large enough effect in the signal ratio, with a control signal flat, not every such curve was filed as active; inconclusive means small, poorly fitted or top-dose-only effect, or effect the other way, or a change in a side signal; the % refers to the signal ratio
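Read-out is the ratio of GFP to DsRed2 object intensity, acquired by 488 nm laser-scanning cytometry on HeLa lamin A-EGFP minigene reporter cells. Compound incubation 48 hrs at 37 °C in Opti-MEM with 2% FBS; DMSO 0.5% final.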
PNC inhibitor = High Content Assay for Compounds that inhibit the Assembly of the Perinucleolar Compartment | 140,000 compounds, 3.1% hits | activity change (PNC), negative = inhibition, % at 10 µM | PC3M PTB-GFP, PNC prevalence imaging, 16 h; active compounds read low;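 active means readout at or below -70, meaning at least 70% loss of cells showing the perinucleolar compartment, a nuclear body marking cancer cells; inconclusive means readout between -30 and a set limit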
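Compounds are pinned in duplicate onto adhered PC3M cells stably expressing GFP-tagged PTB and incubated 16 h at 37 C. Cells are then fixed, nuclei stained with Hoechst, and PNC-positive cells counted.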
IMPase cell inh = qHTS Assay for Identifying the Cell-Membrane Permeable IMPase Inhibitors; CHO-M1 cells, IP1 accumulation, HTRF TR-FRET ratio; inhibition (IP1 accumulation), % at 46.1 µM; 120,000 tested, under 10 active; AID 901, 2007; active means well fitted curve in the direction sought with a large enough effect in the signal ratio, not every such curve was filed as active; inconclusive means small, poorly fitted or top-dose-only effect, or a change in a side signal; inactive means no such curve, though single readings can be large or run the other way; the % refers to the signal ratio;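 further: cells stimulated with carbachol in lithium chloride buffer; higher means more IMPase inhibition seen as more IP1 and lower FRET ratio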
Target sequence (P97697 whole entry, looked up): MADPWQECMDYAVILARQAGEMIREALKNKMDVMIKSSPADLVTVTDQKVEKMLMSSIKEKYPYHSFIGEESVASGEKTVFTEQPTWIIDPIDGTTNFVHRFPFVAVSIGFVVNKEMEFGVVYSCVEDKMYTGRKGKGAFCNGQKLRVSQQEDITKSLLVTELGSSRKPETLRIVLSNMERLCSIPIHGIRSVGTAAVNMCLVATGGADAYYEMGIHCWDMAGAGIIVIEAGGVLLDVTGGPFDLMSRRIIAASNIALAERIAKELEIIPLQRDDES
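The IP-One HTRF competitive assay in carbachol-stimulated CHO-M1 cells quantifies cellular IP1. Compounds spanned up to 46 uM final, and activity is expressed as AC50 from concentration-response fits of the ratio and donor data.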
Hits are given with their value; 0 = inactive; ? = inconclusive; - = no result given; [ ] = another dose, or the depositor's remark.

SMILES	Lamin A splicing	PNC inhibitor	IMPase cell inh
O=C(Cn1cnc2c(nnn2Cc2ccccc2F)c1=O)N1CCN(c2ccccc2)CC1	0	-83	0
Cn1nc(-c2ccc(C(=O)O)cc2)c2ccccc2c1=O	0	0	0
CCCOc1cccc(C(=O)Nc2cccc(-c3nc4ncccc4o3)c2C)c1	0	-	-
COc1ccc(-c2csc(Cc3nnc4n3CCCCC4)n2)cc1	0	?	0
O=C(CSc1nnc(CCc2ccccc2)n1-c1ccc(Cl)cc1)NCc1ccccc1	0	0	0
CCOC(=O)C1=C(C)NC(=O)NC1C1CC=CCC1 (stereo not given)	0	0	0
COC(=O)C1=C(C)NC(C)=C(C(=O)OC)C1C1CC=CCC1 (stereo not given)	?	-104	?
O=C(Cn1c(=O)[nH]c2ccsc2c1=O)NC1CCCCCC1	0	-100	0
CC(C)CN(C)C(=O)CCc1nnc(Cc2cccc(C(F)(F)F)c2)o1	0	-	-
Cc1ccc(CN2C(=O)c3ccccc3C2C(=O)NCc2cccnc2)cc1 (stereo not given)	0	0	0
CN(CCc1nc2ccc(Cl)cc2[nH]1)Cc1nc(CC2CC2)no1	0	-	-
Cc1nc2c(cc1C(=O)N/N=C/c1ccc(O)c(O)c1)c(=O)n(C)c(=O)n2C	0	-88.8	-
COc1ccc(Cl)cc1NC(=O)c1cc2ccc3ccc(C)[nH]c3c2n1	0	-	-
CC(=O)OCC(OC(C)=O)C(OC(C)=O)C(OC(C)=O)C(=O)Nc1cccc(C)c1 (stereo not given)	0	-	-
COCCN1C(=O)c2ccc(C(=O)O)cc2C1=O	0	0	0
COC(=O)CSc1nnc(CNC(=O)c2cc(OC)c(OC)c(OC)c2)n1C	0	?	?
O=C1C2C3C=CC([C@@H]2C(=O)N1Cc1cccnc1)C31CC1 (stereo not given in full)	0[0.0737 µM]	0	0
NC1=NC(=O)C(Cc2ccccc2)S1 (stereo not given)	0	-	-
C/C=C/c1ccc(OCC(=O)O)c(OC)c1	0	-	-
CCC(C)NC(=O)c1n[nH]c(=O)c2ccccc12 (stereo not given)	0	-100.0	0
N#CCC(=O)Nc1ccccc1C(=O)O	0	0	?
CC(N)=O	?	-	0
O=C(COc1ccccc1)N1CCN(c2ncnc3c2cnn3-c2ccccc2)CC1	?	-97	0
O=C(NCC1CCCO1)c1cc2ccccc2[nH]1 (stereo not given)	0	-123.3	0
COc1ccc(C2C(C(C)=O)=C(O)C(=O)N2CCCn2ccnc2)cc1 (stereo not given)	0	0	0
SMILES	Lamin A splicing	PNC inhibitor	IMPase cell inh
CCN(CC)C(=O)c1n[nH]c(=O)c2ccccc12	0	0	0
CCCc1cc(=O)[nH]c(SCC(=O)Nc2ccc(OC(F)F)cc2)n1	0	-94	0
CNc1cc(-c2ccccc2C(F)(F)F)ncn1	0	-	-
Cc1cc(C)c2c(c1)c(C)cc1nnc(SCC(=O)c3ccc(F)cc3)n12	0	-	-
CCOc1ccc(NC(=O)NC23CC4CC(CC(C4)C2)C3)cc1	0	0	-
CC(=O)Nc1nonc1-c1nnc(SCc2ccc(Cl)cc2)n1C	0	-	-
CCCn1c(-c2ccc(OC)cc2)nc2ccccc21	?	0	0
CC(=O)Nc1cccc(NC(C)=O)n1	0	-119	0
COC(=O)c1sccc1NC(=O)CSCCc1ccccn1	0	-	-
NC(=O)C1CCN(C2CC(=O)NC2=O)CC1 (stereo not given)	0[9.22 µM]	-	-
CC(C)C(=O)NC(=S)Nc1ccccc1C(=O)NC1CCCCC1	0	-114	-
CCn1c(C)nc2cc(C(=O)N=Nc3c(O)[nH]c4ccccc34)ccc21	0	-93	-
O=C(Oc1cccc2c(OC(=O)N3CCOCC3)cccc12)N1CCOCC1	0	0	0
COc1ccc(CN(C(=O)CO/N=C/c2ccccc2)c2ccccc2C(=O)O)cc1	0	0	-
Cc1ccc(CNC(=O)COC(=O)CCC(=O)c2cccs2)cc1	0	-	-
CC(C)CCNC(=O)C12CN(Cc3ccccc3)CC1C(c1ccc([N+](=O)[O-])cc1)=NO2 (stereo not given)	0	?	0
CCc1cccc(C)c1NS(=O)(=O)c1cc2[nH]c(=O)c(=O)[nH]c2cc1C	0	-	-
Cc1ccccc1-n1c(=O)cc(N2CCC3(CC2)OCCO3)[nH]c1=O	0	-119	0
COc1ccc(OC)c(NC(=O)CSc2ncccc2C(=O)O)c1	0	?	0
Cc1ccc(OCCOCCN(C)C)c(Cl)c1	0	-95.9	-
COc1cc(NC(=O)CCn2cnc3ccccc3c2=O)cc(OC)c1	0	-	-
O=C(NC(=S)NCc1cccnc1)c1ccccc1	0	0	-
Clc1ccc(Cn2c(/C=C/c3ccco3)nc3ccccc32)cc1	?	-84.2	-
Cc1cccc(-n2c(C)cc(C=C3C(=O)c4ccccc4C3=O)c2C)c1	0	-85	0
Cc1ccccc1/C=C/c1nc2ccccc2c(=O)n1CCc1ccccc1	?	0	0
SMILES	Lamin A splicing	PNC inhibitor	IMPase cell inh
Cc1cccc(-c2nc3scc(CCNS(=O)(=O)c4c(C)noc4C)n3n2)c1	0	-	-
COc1ccc(C2=C(C)C(N3CCC(C(=O)Nc4cc(C)ccc4C)CC3)=NS2(=O)=O)cc1	0	-	-
O=C(NC(=S)NCCSc1ccccc1)c1cccnc1	0	-95	-
c1ccc2sc(Cc3nnc4n3CCCCC4)nc2c1	0	-82	0
O=C(c1ccccc1)N1CCCCC(Cl)C1=O (stereo not given)	0	-	-
O=C(NN=C1CCC(c2ccccc2)CC1)c1ccccc1-n1cccc1 (stereo not given)	0	0	0
COc1ccc(C(=O)Nc2cccc(-c3cn4ccsc4n3)c2)c(OC)c1	0	-	-
CCOc1ccc(C2CC(=O)c3c([nH]c(C(=O)OC)c3C)C2)cc1OC (stereo not given)	0	0	0
O=C(/C=C/c1ccco1)N(c1ccccn1)c1ccccn1	0	-	-
Cc1cc2nc(CS(=O)(=O)c3ccccc3)cc(=O)n2[nH]1	0	-	-
CCOc1ccc(CCNC(=O)c2c3c(nc4ccccc24)C(=O)N(C2CCCCC2)C3)cc1	0	-	-
Cc1cc(C)n2c(-c3ccccc3Cl)nnc2n1	0	-109	-
O=C(c1ccc(Cn2cc(Br)cn2)o1)n1cccn1	0	-83	0[1.84 µM]
COc1ccc(OC)c(C(=O)CSc2nnc(-c3cccnc3)n2C)c1	?	0	0
Cn1c(CNC(=O)c2ccc(F)cc2)nc2ccccc21	0	0	0
COc1ccc(S(=O)(=O)NCc2cccn2Cc2cccc(C)c2)cc1OC	0	-	-
CCN(C1CCS(=O)(=O)C1)S(=O)(=O)c1cccs1 (stereo not given)	0	-107	0
COc1ccc(CCN2C(=O)CC(C(N)=O)SC2=Nc2ccc(F)cc2)cc1OC (stereo not given)	0	-	-
CN1CCCC1CCNS(=O)(=O)c1ccc(Br)cc1 (stereo not given)	0	-109	0
CCOC(=O)c1cnc(SC)nc1Sc1ccccc1Cl	0	-104	0

Assay outcomes (PubChem BioAssay)
